# Assay results from PubChem BioAssay.
# Activity calls are given as the source filed them.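 Rule for the calls, unless noted: active = visually confirmed hit in the image check and inhibition above 20%; inconclusive = visually confirmed hit but inhibition not above 20%; inactive = no visual hit in the image check.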
# Test: inhibitors of TNFa-induced NFkB p65 translocation, primary screen, imaging, HUVEC, MLSMR starter and 10KST1 sets (AID 438;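 active = inhibition above 20% together with a positive visual image hit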;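 note: compound added about 3h40 before a 20 min TNFalpha stimulation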;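 for inhibition: signal is the nuclear over cytoplasmic p65 intensity ratio per well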)
# Conditions: HUVEC TNFa-induced p65 nuclear translocation; cell count: measured here: nuclei count (cytotoxicity indicator), at 2.08 µM unless noted; inhibition: at 2 µM, stronger effect = higher value unless noted
SMILES,inhibition,cell count
Nc1ncc(P(=S)(N2CCOCC2)N2CCOCC2)s1,-2.7% (inactive),452
CCCCc1nc(N2CCNCC2)c(C#N)c2c1CSC(C)(C)C2,-12.8% (inactive),519
COc1ccc(C(=O)CC2C(=O)N(C)C(=O)N(C)C2=O)cc1,14.4% (inactive),726
CCc1nc(N2CCNCC2)c(C#N)c2c1CSC(C)(C)C2,3% (inactive),652
COC(=O)c1cncn1C(C)c1ccccc1 (configuration not stated),-3.4% (inactive),671
CCCN(CC#CCO)CCC,11.7% (inactive),701
OC1(c2ccc(F)cc2)CCNC1 (configuration not stated),-8% (inactive),391
COc1ccccc1-n1c(O)c(C=NCCCn2ccnc2)c(=O)[nH]c1=O,3.4% (inactive),752
COc1ccc(C2SCC(=O)Nc3c2c(=O)[nH]n3C2CCCCC2)cc1 (configuration not stated),-8.8% (inactive),380
CCCNS(=O)(=O)c1ccc(OCC(=O)N2CCN(Cc3ccccc3)CC2)cc1,-7.1% (inactive),296
CCCCNC(=O)Nc1ccc(C(O)(C(=O)OCC)C(F)(F)F)cc1 (configuration not stated),-5.9% (inactive),688
CCOC(=O)c1cc(C)n(CCc2cnc[nH]2)c1C,2.4% (inactive),561
CC1CN=C(Nc2ccc(N(C)C)cc2)S1 (configuration not stated),0.8% (inactive),666
NCC1(c2ccc3c(c2)OCCO3)CCCC1,8.6% (inactive),634
CCOC(=O)C1=C(C)OC(N)=C(C(=O)OCC)[C@@]12C(=O)N(CC(N)=O)c1ccccc12,-6.3% (inactive),465
COC(=O)C(O)(c1ccc(NC(=O)c2ccco2)c(OC)c1)C(F)(F)F (configuration not stated),3.2% (inactive),569
C=CCOC(=O)C1=C(C)OC(N)=C(C#N)[C@@]12C(=O)N(CC(N)=O)c1ccccc12,-1.4% (inactive),473
C=CCOC(=O)C1=C(C)OC(N)=C(C#N)C12C(=O)N(CN1CCOCC1)c1ccccc12 (configuration not stated),0.7% (inactive),388
O=C(CN1CCN(CCO)CC1)Nc1ccc(Cl)cc1C(=O)c1ccccc1,-4% (inactive),431

SMILES,inhibition,cell count
Cc1c(N=Cc2c(O)n(Cc3ccco3)c(=O)[nH]c2=O)c(=O)n(-c2ccccc2)n1C,-1.8% (inactive),591
CN(C)CCOC(=O)c1cn(Cc2ccccc2)c2ccccc12,-9.5% (inactive),639
COC(=O)CC1(Cc2ccccc2)C(=O)NC(=O)NC1=O,-6.3% (inactive),641
COc1ccc2c(c1OC)C(=O)OC2c1c(O)n(C2CCCCC2)c(=O)[nH]c1=O (configuration not stated),-9.7% (inactive),572
Cn1c(O)c(C=NCCCNC2CCCCC2)c(=O)n(C)c1=O,1.2% (inactive),420
COc1ccc(C2SCC(=O)Nc3c2c(=O)[nH]n3C2CCCCCC2)cc1 (configuration not stated),-7.2% (inactive),564
CNC(=O)N(C)c1nnc(C(C)(C)C)s1,-6.4% (inactive),642
CCCC12CN3CN(C1)CC(CCC)(C3)C2O (configuration not stated),5.6% (inactive),527
Nc1c(C(=O)NCc2ccco2)c2nc3ccccc3nc2n1CCN1CCCCC1,18.1% (inactive),676
OC(c1ccc(F)cc1)C(c1ccccc1)N1CCOCC1 (configuration not stated),2.9% (inactive),679
COC(=O)C(c1ccccc1)N1CCCCCC1 (configuration not stated),0.3% (inactive),730
CCn1c(O)c(C(=O)CC2NCCc3ccccc32)c(=O)n(CC)c1=S (configuration not stated),-7.2% (inactive),494
Nc1c(C(=O)NCc2ccco2)c2nc3ccccc3nc2n1Cc1ccc(F)cc1,12.5% (inactive),678
COc1ccc(CC[n+]2cc(/N=C(\C)[O-])on2)cc1OC,-23.5% (inactive),648
CCCCNC(=O)Nc1ccc(C(O)(C(=O)OC)C(F)(F)F)cc1 (configuration not stated),-8.8% (inactive),632
CC1(C)NCCN2C(=O)CSC21 (configuration not stated),-12.6% (inactive),652
CC1(c2ccccc2)NCCN2C(=O)CSC21 (configuration not stated),2.3% (inactive),632
CN1CCc2c(c(N3CCCCC3)nc3n[nH]c(N)c23)C1,-17.1% (inactive),496
CC1(C)C(c2ccccc2)=NC(c2cccnc2)N1O (configuration not stated),8.2% (inactive),309

# Test: inhibitors of mutant huntingtin aggregation, primary screen, imaging, exon1htt(103Q)mCFP cells, high-content imaging (AID 483;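 active = visual image review flags a hit and inhibition of aggregation exceeds 20%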;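 note: compound exposure lasted 3 days before fixation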;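 for nuclei count: percent of the per-plate median nuclei count of sample wells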)
# Conditions: exon1htt(103Q)mCFP cell line, aggregate imaging, at 2 µM; inhibition of aggregation: stronger effect = higher value; nuclei count: measured here: cell count, toxicity
SMILES,nuclei count,inhibition of aggregation
COC(=O)c1cncn1C(C)c1ccccc1 (configuration not stated),97.9%,-10.9% (inactive)
CCCNS(=O)(=O)c1ccc(OCC(=O)N2CCN(Cc3ccccc3)CC2)cc1,115%,-5% (inactive)
COC(=O)CC1(Cc2ccccc2)C(=O)NC(=O)NC1=O,78%,12.4% (inactive)
COc1ccc(CC[n+]2cc(/N=C(\C)[O-])on2)cc1OC,130%,-6% (inactive)
CC1(C)C(c2ccccc2)=NC(c2cccnc2)N1O (configuration not stated),108%,-17.9% (inactive)

# Test: inhibitors of E-selectin induction by TNFa, primary screen, imaging, HUVEC, immunofluorescence, MLSMR starter and 10KST1 sets (AID 487);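 for inhibition: signal is fraction of cell area covered by stained E-selectin grains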;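 for nuclei count: 100% = median nuclei count of all wells on the same plate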
# Conditions: HUVEC TNFalpha-induced E-selectin immunofluorescence imaging, at 2 µM; inhibition: stronger effect = higher value; nuclei count: measured here: cell number, toxicity
SMILES,nuclei count,inhibition
Nc1ncc(P(=S)(N2CCOCC2)N2CCOCC2)s1,169%,-296% (inactive)
CCCCc1nc(N2CCNCC2)c(C#N)c2c1CSC(C)(C)C2,135%,-143% (inactive)
COc1ccc(C(=O)CC2C(=O)N(C)C(=O)N(C)C2=O)cc1,135%,-27.9% (inactive)
CCc1nc(N2CCNCC2)c(C#N)c2c1CSC(C)(C)C2,159%,-79.8% (inactive)
COC(=O)c1cncn1C(C)c1ccccc1 (configuration not stated),110%,-88.8% (inactive)
CCCN(CC#CCO)CCC,162%,-121% (inactive)
OC1(c2ccc(F)cc2)CCNC1 (configuration not stated),147%,-146% (inactive)
COc1ccccc1-n1c(O)c(C=NCCCn2ccnc2)c(=O)[nH]c1=O,150%,-23.3% (inactive)
COc1ccc(C2SCC(=O)Nc3c2c(=O)[nH]n3C2CCCCC2)cc1 (configuration not stated),138%,-197% (inactive)
CCCNS(=O)(=O)c1ccc(OCC(=O)N2CCN(Cc3ccccc3)CC2)cc1,110%,-3.1% (inactive)
CCCCNC(=O)Nc1ccc(C(O)(C(=O)OCC)C(F)(F)F)cc1 (configuration not stated),173%,-16.7% (inactive)
CCOC(=O)c1cc(C)n(CCc2cnc[nH]2)c1C,123%,-44.2% (inactive)
CC1CN=C(Nc2ccc(N(C)C)cc2)S1 (configuration not stated),136%,-22.4% (inactive)
NCC1(c2ccc3c(c2)OCCO3)CCCC1,120%,-19.9% (inactive)
CCOC(=O)C1=C(C)OC(N)=C(C(=O)OCC)[C@@]12C(=O)N(CC(N)=O)c1ccccc12,186%,-219% (inactive)
COC(=O)C(O)(c1ccc(NC(=O)c2ccco2)c(OC)c1)C(F)(F)F (configuration not stated),152%,1% (inactive)
C=CCOC(=O)C1=C(C)OC(N)=C(C#N)[C@@]12C(=O)N(CC(N)=O)c1ccccc12,193%,-499% (inactive)
C=CCOC(=O)C1=C(C)OC(N)=C(C#N)C12C(=O)N(CN1CCOCC1)c1ccccc12 (configuration not stated),88.4%,-73.4% (inactive)
O=C(CN1CCN(CCO)CC1)Nc1ccc(Cl)cc1C(=O)c1ccccc1,154%,-88.6% (inactive)

SMILES,nuclei count,inhibition
Cc1c(N=Cc2c(O)n(Cc3ccco3)c(=O)[nH]c2=O)c(=O)n(-c2ccccc2)n1C,133%,-156% (inactive)
CN(C)CCOC(=O)c1cn(Cc2ccccc2)c2ccccc12,182%,-111% (inactive)
COC(=O)CC1(Cc2ccccc2)C(=O)NC(=O)NC1=O,140%,-73.6% (inactive)
COc1ccc2c(c1OC)C(=O)OC2c1c(O)n(C2CCCCC2)c(=O)[nH]c1=O (configuration not stated),150%,-2.8% (inactive)
Cn1c(O)c(C=NCCCNC2CCCCC2)c(=O)n(C)c1=O,131%,-81.5% (inactive)
COc1ccc(C2SCC(=O)Nc3c2c(=O)[nH]n3C2CCCCCC2)cc1 (configuration not stated),96%,70.4% (inactive)
CNC(=O)N(C)c1nnc(C(C)(C)C)s1,73.8%,-26% (inactive)
CCCC12CN3CN(C1)CC(CCC)(C3)C2O (configuration not stated),146%,-164% (inactive)
Nc1c(C(=O)NCc2ccco2)c2nc3ccccc3nc2n1CCN1CCCCC1,138%,50.8% (inactive)
OC(c1ccc(F)cc1)C(c1ccccc1)N1CCOCC1 (configuration not stated),153%,8% (inactive)
COC(=O)C(c1ccccc1)N1CCCCCC1 (configuration not stated),165%,20.3% (inactive)
CCn1c(O)c(C(=O)CC2NCCc3ccccc32)c(=O)n(CC)c1=S (configuration not stated),120%,-84.9% (inactive)
Nc1c(C(=O)NCc2ccco2)c2nc3ccccc3nc2n1Cc1ccc(F)cc1,108%,-9% (inactive)
COc1ccc(CC[n+]2cc(/N=C(\C)[O-])on2)cc1OC,95.3%,48.2% (inactive)
CCCCNC(=O)Nc1ccc(C(O)(C(=O)OC)C(F)(F)F)cc1 (configuration not stated),154%,7.1% (inactive)
CC1(C)NCCN2C(=O)CSC21 (configuration not stated),158%,-216% (inactive)
CC1(c2ccccc2)NCCN2C(=O)CSC21 (configuration not stated),147%,32.4% (inactive)
CN1CCc2c(c(N3CCCCC3)nc3n[nH]c(N)c23)C1,127%,-154% (inactive)
CC1(C)C(c2ccccc2)=NC(c2cccnc2)N1O (configuration not stated),99.6%,17.6% (inactive)
